Measured values taken from paper PMC7862700, “An all-to-all approach to the identification of sequence-specific readers for epigenetic DNA modifications on cytosine”.

How the values were obtained:
Test in all cases: DAPPL (digital affinity profiling via proximity ligation, sequencing); 10 mM Tris-HCl pH 7.5, 50 mM NaCl, 1 mM DTT, 4% glycerol, room temperature, 30 min; GST-TFs on glutathione beads, 16-mer random dsDNA library, 0.1% formaldehyde crosslink after washing; high values mean tight binding
Conditions in all cases: protein: recombinant; tags: N-terminal GST; dsDNA, one strand shown
[1] = target: T1, ERF (Homo sapiens, UniProt P50548 1-548)
T1 sequence: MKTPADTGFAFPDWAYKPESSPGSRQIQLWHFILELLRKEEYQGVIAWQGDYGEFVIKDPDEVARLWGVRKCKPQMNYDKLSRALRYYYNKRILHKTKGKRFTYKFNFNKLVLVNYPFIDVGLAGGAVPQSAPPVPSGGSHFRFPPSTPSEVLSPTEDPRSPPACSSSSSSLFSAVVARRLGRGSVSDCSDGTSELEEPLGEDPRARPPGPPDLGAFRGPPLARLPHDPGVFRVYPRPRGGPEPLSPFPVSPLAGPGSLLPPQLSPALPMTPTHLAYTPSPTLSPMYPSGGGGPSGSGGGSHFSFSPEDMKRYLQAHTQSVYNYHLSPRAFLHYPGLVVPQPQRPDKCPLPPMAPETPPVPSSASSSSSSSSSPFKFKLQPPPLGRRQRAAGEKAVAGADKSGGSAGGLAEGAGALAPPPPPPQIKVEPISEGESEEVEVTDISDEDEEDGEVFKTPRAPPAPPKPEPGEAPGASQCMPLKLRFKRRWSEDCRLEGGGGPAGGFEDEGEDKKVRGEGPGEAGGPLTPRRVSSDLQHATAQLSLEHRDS
Method in brief: (§1)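 Each value of binding signal is a hexamer's read frequency for a factor divided by the same hexamer's frequency in the tag-only sample. Barcoded, bead-captured GST fusions of human transcription factors made in yeast were pooled with that sample and incubated with 200 nmole of a random double-stranded 16-mer DNA library in Tris/NaCl/DTT/glycerol buffer at room temperature for 30 min. Washing, 0.1% formaldehyde crosslinking, proximity ligation, PCR and Illumina NextSeq500 sequencing followed.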

[2] = target: T2, ETV3L (Homo sapiens, UniProt Q6ZN32 1-361)
T2 sequence: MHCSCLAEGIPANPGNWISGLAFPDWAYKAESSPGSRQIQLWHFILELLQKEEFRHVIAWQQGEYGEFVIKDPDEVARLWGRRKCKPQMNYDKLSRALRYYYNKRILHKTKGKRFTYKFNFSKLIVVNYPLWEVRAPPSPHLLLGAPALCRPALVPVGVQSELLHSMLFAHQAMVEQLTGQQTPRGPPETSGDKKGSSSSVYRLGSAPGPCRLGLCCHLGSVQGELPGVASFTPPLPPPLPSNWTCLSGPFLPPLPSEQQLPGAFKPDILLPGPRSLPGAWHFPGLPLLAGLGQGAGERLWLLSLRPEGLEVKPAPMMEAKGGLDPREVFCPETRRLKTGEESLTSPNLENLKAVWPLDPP
Method in brief: as §1

[3] = target: T3, ETS2 (Homo sapiens, UniProt P15036 1-469)
T3 sequence: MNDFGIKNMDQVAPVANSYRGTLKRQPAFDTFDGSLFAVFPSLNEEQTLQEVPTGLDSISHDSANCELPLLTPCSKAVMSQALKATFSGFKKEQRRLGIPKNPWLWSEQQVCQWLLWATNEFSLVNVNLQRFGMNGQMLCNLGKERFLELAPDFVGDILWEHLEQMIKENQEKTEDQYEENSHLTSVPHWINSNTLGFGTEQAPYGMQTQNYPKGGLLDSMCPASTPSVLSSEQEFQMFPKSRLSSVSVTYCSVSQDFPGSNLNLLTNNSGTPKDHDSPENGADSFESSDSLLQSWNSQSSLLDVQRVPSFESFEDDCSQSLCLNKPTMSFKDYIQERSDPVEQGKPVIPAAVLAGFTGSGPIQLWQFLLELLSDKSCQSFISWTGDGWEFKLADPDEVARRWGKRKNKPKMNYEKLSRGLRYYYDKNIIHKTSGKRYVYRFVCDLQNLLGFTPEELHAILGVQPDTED
Method in brief: as §1

[4] = target: T4, ETV7 (Homo sapiens, UniProt Q9Y603 1-341)
T4 sequence: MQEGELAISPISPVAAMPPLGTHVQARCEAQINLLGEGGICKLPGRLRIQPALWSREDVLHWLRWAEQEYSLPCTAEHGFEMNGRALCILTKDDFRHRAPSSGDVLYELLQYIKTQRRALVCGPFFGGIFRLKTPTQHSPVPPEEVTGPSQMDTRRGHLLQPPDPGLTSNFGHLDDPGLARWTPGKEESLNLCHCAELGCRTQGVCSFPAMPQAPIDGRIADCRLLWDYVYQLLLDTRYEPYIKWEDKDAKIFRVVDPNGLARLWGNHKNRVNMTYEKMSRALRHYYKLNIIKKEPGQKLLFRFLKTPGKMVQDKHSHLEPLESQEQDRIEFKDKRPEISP
Method in brief: as §1

[5] = target: T5, ELF5 (Homo sapiens, UniProt Q9UKW6-2 1-255)
T5 sequence: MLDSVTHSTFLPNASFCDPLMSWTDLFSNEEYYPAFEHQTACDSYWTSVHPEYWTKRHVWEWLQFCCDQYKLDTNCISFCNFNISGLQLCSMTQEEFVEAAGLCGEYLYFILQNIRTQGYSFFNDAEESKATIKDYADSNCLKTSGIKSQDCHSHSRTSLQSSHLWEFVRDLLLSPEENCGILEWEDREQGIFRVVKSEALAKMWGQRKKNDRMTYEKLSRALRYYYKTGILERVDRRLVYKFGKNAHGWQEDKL
Method in brief: as §1

[6] = target: T6, ETV3 (Homo sapiens, UniProt P41162-2 1-143)
T6 sequence: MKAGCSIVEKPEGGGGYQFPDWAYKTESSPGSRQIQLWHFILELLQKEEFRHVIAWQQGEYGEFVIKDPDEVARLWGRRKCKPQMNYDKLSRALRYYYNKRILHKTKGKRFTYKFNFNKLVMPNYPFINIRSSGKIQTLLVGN
Method in brief: as §1

[7] = target: ETV6 (Homo sapiens, UniProt P41212 1-452)
Method in brief: as §1

Sequence of ETV6 (P41212 whole entry): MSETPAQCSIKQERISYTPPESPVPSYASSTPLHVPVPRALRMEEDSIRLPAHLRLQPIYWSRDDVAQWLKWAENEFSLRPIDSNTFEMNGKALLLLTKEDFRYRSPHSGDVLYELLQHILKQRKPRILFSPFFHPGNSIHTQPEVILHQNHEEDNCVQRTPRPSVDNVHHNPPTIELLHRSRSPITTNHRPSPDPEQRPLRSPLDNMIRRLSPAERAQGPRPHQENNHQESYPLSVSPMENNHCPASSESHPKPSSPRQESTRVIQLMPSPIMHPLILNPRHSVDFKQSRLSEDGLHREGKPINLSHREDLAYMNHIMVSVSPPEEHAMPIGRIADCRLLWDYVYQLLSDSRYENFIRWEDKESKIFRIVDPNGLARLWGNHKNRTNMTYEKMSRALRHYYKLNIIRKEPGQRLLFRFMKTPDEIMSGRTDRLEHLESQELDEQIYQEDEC

AAGCGA
binding signal [1]: 1.02 fold enrichment (6-mer frequency, TF over GST control) | binding signal [2]: 1.02 fold enrichment (6-mer frequency, TF over GST control) | binding signal [3]: 1.05 fold enrichment (6-mer frequency, TF over GST control) | binding signal [4]: 1.09 fold enrichment (6-mer frequency, TF over GST control) | binding signal [5]: 1.07 fold enrichment (6-mer frequency, TF over GST control) | binding signal [6]: 1.12 fold enrichment (6-mer frequency, TF over GST control) | binding signal [7]: 1.05 fold enrichment (6-mer frequency, TF over GST control)

CATTCA
binding signal [1]: 1.11 fold enrichment (6-mer frequency, TF over GST control) | binding signal [2]: 1.08 fold enrichment (6-mer frequency, TF over GST control) | binding signal [3]: 1.01 fold enrichment (6-mer frequency, TF over GST control) | binding signal [4]: 1.09 fold enrichment (6-mer frequency, TF over GST control) | binding signal [5]: 1.02 fold enrichment (6-mer frequency, TF over GST control) | binding signal [6]: 1.11 fold enrichment (6-mer frequency, TF over GST control) | binding signal [7]: 1.09 fold enrichment (6-mer frequency, TF over GST control)

ACGATC
binding signal [1]: 1.16 fold enrichment (6-mer frequency, TF over GST control) | binding signal [2]: 1.02 fold enrichment (6-mer frequency, TF over GST control) | binding signal [3]: 1.14 fold enrichment (6-mer frequency, TF over GST control) | binding signal [4]: 1 fold enrichment (6-mer frequency, TF over GST control) | binding signal [5]: 1.01 fold enrichment (6-mer frequency, TF over GST control) | binding signal [6]: 1.03 fold enrichment (6-mer frequency, TF over GST control)

ACTCGC
binding signal [1]: 1.17 fold enrichment (6-mer frequency, TF over GST control) | binding signal [2]: 1.08 fold enrichment (6-mer frequency, TF over GST control) | binding signal [3]: 1.14 fold enrichment (6-mer frequency, TF over GST control) | binding signal [4]: 1.09 fold enrichment (6-mer frequency, TF over GST control) | binding signal [5]: 1.08 fold enrichment (6-mer frequency, TF over GST control) | binding signal [6]: 1.08 fold enrichment (6-mer frequency, TF over GST control) | binding signal [7]: 1.25 fold enrichment (6-mer frequency, TF over GST control)

AGCTGC
binding signal [1]: 1.17 fold enrichment (6-mer frequency, TF over GST control) | binding signal [2]: 1.07 fold enrichment (6-mer frequency, TF over GST control) | binding signal [3]: 1.17 fold enrichment (6-mer frequency, TF over GST control) | binding signal [4]: 1.16 fold enrichment (6-mer frequency, TF over GST control) | binding signal [5]: 1.06 fold enrichment (6-mer frequency, TF over GST control) | binding signal [6]: 1.16 fold enrichment (6-mer frequency, TF over GST control) | binding signal [7]: 1.11 fold enrichment (6-mer frequency, TF over GST control)
